PubChem BioAssay AID1964107 (National Center for Advancing Translational Sciences (NCATS), 2024)
In all, about 31,000 compounds went through this assay and about 360 (1.2%) were called active. Not shown: some 8% with an inconclusive outcome. Calls come from the whole dose curve. Only a selection was taken, and actives are over-represented in it overall.

Target: Polyprotein P1234 (Chikungunya virus (strain S27-African prototype)) (UniProt Q8JUX6)
Test: Primary qHTS for inhibitors of NSP2Pro chikungunya virus (CHIKV); note: nearly all actives have a fitted effect of over 60% in size
Conditions: FRET peptide cleavage, fluorescence 1 h; series mostly up to 24.9 µM; activity change, negative = inhibition: at the top concentration
From the text: PI: Natalia J. Martinez Ph.D. National Center for Advancing Translational Sciences (NCATS), National Institute of Health (NIH), Rockville, Maryland Chikungunya virus (CHIKV) is a mosquito-borne RNA virus that has emerged as one of the most important global arboviral threats in the last decade. Although the first CHIKV vaccine has recently been FDA approved for use in healthy adults at increased risk, to date, there are no available antiviral drugs for CHIKV infection. CHIKV nsP2 protease plays a crucial role in the processing of the viral polypeptide precursor to release enzymes required for viral replication, thus making it a promising drug target for antiviral discovery. Here, we established a high-throughput pipeline to identify small molecule inhibitors of nsP2 proteolytic activity. The pipeline is composed of a suite of 1,536-well in vitro assays to support quantitative high-throughput (qHTS) screening campaigns. Specifically, we developed a fluorescence resonance energy transfer (FRET)-based assay using a fluorogenic peptide substrate encompassing an endogenous cleavage site and purified recombinant protease domain (nsP2pro). Using this assay, we interrogated ~37,000 small molecules, including those in drug repurposing libraries as well as chemically diverse and medicinal chemistry-friendly compounds. Hits were selected for follow-up validation against full-length nsP2 and an additional peptide. FRET-based 1,536-well assays for papain, hepatitis C virus NS3-4A, and human furin proteases were implemented to characterize compound selectivity. […] Novel compounds were identified to be potential nsP2 inhibitors and molecular docking analyses were performed to explain the binding mode of selected hits. In vitro antiviral activity was evaluated for a subset of compounds using a high-throughput CHIKV infection assay. To our knowledge, the pipeline presented here is unprecedented for CHIKV antiviral discovery research.
PROTOCOL TABLE (as described by Inglese J, Shamu CE and Guy RK. 2007) SEQUENCE No. (e.g., 1, 2, 3, etc.); […] (e.g., Cells, Incubation, Reagent, etc.); VALUE; DESCRIPTION. 1; Control / Compound; 20 nL; Echo 655 acoustic dispenser, Greiner 1536-well solid bottom black plate. 2; Enzyme; 4 uL; BioRAPTR FRD liquid dispenser (Beckman Coulter). 3; Incubation; 15 min; room temperature. 4; Reagent; 4 uL; 2.5 uM Peptide 2 substrate. 5; Incubation; 1 hr; room temperature. 6; Detection; Fluorescence; WiewLux microplate reader (PerkinElmer), 525 nm excitation, 598/25 nm emission. NOTES (numbers refer to sequence numbers above). 1. Briefly, 20 nL DMSO, positive control ZnAc (20nM final concentration), and test compounds were transferred into a 1,536-well solid bottom black plate (789176-F, Greiner One) via Echo 655 acoustic dispenser (Beckman Coulter). For primary screens, compounds were tested at 7 concentrations, 1:3 dilution points ranging from 25 uM to 34 nM. Follow-up confirmatory screens were carried out at 11 concentrations, 1:3 dilution points from 25 uM to 0.42 nM. 2. Four uL nsP2pro enzyme mix (150 nM final concentration) in 10 mM Tris-HCl pH 8.0 with 0.01% Tween 20 assay buffer was dispensed into the plate using a BioRAPTR FRD liquid dispenser (Beckman Coulter). 3. The plate was incubated at room temperature (protected from light) for 15 min 4. Four microliter of peptide 2 substrate (2.5 uM final concentration) in assay buffer was added to the plate. 5. After 1 hour, plates were immediately read on a ViewLux high-throughput CCD imager (Exposure = 10 sec, Gain = High, Speed = Slow, Binning = 2X). The above assay was also incorporated in the NCATS HTS facility41, which allowed for robotic liquid and compound dispensing, microplate handling, and fluorescence reading.. REFERENCE: Inglese J, Shamu CE and Guy RK, Reporting data from high throughput screening of small molecule libraries, Nature Chemical Biology, 2007, 3(8): 438-441. doi.org/10.1038/nchembio0807-438.
% is set by controls: 0 for no effect and ±100 for the full control effect; potency is the fitted concentration of half-maximal effect.

Sequence of Polyprotein P1234 (Chikungunya virus (strain S27-African prototype)) (Q8JUX6 whole entry, looked up): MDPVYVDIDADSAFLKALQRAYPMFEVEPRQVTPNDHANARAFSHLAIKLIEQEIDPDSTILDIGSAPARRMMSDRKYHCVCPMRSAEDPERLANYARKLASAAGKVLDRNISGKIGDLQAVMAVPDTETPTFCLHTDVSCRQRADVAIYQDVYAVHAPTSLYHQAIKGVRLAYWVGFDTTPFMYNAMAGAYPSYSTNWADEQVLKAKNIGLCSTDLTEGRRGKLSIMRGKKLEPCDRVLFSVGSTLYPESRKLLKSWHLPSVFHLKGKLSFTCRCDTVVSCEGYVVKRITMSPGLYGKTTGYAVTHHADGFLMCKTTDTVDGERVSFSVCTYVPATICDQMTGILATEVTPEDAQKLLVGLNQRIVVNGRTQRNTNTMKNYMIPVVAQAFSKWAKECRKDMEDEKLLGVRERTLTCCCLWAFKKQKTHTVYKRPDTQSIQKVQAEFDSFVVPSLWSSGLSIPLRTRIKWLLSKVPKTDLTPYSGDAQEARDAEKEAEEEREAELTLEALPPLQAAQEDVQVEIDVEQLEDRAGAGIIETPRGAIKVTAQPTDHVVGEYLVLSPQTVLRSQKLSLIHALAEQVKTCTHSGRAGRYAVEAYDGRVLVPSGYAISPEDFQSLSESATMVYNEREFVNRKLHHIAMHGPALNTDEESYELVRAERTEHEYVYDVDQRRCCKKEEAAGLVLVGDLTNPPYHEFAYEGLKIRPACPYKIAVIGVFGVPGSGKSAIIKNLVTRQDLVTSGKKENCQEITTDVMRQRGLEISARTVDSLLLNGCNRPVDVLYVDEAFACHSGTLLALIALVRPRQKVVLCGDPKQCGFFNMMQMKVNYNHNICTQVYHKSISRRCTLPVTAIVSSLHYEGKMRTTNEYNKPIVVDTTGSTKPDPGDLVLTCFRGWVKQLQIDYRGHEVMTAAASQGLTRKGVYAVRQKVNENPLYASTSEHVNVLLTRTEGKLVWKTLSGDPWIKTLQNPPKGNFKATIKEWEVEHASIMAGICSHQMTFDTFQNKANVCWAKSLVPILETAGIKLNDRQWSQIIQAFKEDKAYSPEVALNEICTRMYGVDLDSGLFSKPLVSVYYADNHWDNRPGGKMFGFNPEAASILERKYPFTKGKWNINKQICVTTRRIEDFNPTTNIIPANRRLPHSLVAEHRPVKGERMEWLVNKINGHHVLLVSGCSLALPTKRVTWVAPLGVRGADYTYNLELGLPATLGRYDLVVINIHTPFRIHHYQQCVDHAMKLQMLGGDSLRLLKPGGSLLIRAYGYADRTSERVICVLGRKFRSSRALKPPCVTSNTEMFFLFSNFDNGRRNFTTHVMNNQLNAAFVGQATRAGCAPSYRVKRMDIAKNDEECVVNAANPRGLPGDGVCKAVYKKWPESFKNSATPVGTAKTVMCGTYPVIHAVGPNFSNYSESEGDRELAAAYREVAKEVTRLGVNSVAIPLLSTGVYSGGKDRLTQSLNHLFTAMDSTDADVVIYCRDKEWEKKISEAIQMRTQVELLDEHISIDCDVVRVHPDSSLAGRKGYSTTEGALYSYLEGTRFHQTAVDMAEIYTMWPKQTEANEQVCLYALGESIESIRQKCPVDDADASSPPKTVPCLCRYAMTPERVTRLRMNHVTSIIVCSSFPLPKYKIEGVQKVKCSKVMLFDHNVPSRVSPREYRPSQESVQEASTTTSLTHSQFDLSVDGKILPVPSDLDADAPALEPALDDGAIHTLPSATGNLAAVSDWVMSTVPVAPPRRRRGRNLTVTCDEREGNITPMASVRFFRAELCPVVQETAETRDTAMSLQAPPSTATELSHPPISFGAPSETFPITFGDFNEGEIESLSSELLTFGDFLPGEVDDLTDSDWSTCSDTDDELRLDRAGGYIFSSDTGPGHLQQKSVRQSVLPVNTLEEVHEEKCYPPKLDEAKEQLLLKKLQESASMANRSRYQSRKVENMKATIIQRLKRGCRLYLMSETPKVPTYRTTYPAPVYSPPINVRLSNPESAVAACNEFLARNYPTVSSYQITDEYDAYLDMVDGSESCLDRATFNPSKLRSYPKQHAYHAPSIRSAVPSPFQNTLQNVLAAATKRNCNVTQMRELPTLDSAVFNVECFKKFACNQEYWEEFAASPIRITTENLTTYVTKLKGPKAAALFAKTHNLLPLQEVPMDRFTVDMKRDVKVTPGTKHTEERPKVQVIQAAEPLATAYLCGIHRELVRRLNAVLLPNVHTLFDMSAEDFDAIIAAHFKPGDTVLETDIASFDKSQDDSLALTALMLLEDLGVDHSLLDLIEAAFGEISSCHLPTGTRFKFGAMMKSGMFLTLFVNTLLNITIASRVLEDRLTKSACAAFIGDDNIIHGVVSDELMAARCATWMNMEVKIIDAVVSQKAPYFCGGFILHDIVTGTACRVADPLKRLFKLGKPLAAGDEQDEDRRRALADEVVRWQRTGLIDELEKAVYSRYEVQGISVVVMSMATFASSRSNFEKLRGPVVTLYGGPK

SMILES | activity change, negative = inhibition | outcome | Potency
O=C(Nc1cc(C(F)(F)F)ccc1Cl)c1ccc2c(c1)CCN2S(=O)(=O)c1ccccc1 | -9.56% (inactive) | – | –
COc1ccc(Cc2ncc3c(n2)CN(C(=O)c2ccc(OC)c(O)c2)C3)cc1 | 4.72% (inactive) | – | –
N#Cc1ccc(-c2ccc(NC(=O)c3cccs3)cn2)cc1 | 4.86% (inactive) | – | –
COc1ccc(OC)c(NC(=O)CSC2=Nc3ccccc3C3=NC(CC(=O)NCCc4ccccc4)C(=O)N23)c1 (stereo not given) | -8.36% (inactive) | – | –
COc1ccc(C(=O)Nc2cccc(C(=O)OCc3cc(=O)n4c5c(sc4n3)CCCC5)c2)cc1 | -10.2% (inactive) | – | –
COC(=O)c1c(NC(=O)CCCOc2ccccc2)sc2c1CCC(C)C2 (stereo not given) | -57.2% (inactive) | – | –
CC(C)NC(=O)c1nn(-c2ccccc2F)nc1CO | 0.972% (inactive) | – | –
O=[S+]([O-])(c1ccc2c(c1)OCCO2)N1CCN([S+](=O)([O-])c2c(Cl)cc(Cl)cc2Br)CC1 | -5.69% (inactive) | – | –
C[C@@H]1O[C@@H](O[C@@H]2[C@@H](O)[C@H](O[C@@H]3[C@@H](O)[C@@H](O)[C@H](O[C@H]4[C@H](OC(=O)[C@]56CCC(C)(C)C[C@H]5C5=CCC7[C@@]8(C)C[C@H](O)[C@H](O[C@@H]9O[C@@H](C)[C@H](O)[C@@H](O)[C@H]9O)[C@@](C)(CO)C8CC[C@@]7(C)[C@]5(C)C[C@H]6O)O[C@H](C)[C@H](O)[C@@H]4O)O[C@H]3C)OC[C@H]2O)[C@H](O)[C@H](O)[C@H]1O (stereo not given in full) | 10.2% [at 5.1 µM] (inactive) | – | –
CCC(=O)N1CCc2cc(Br)cc(S(=O)(=O)CCC(=O)NCc3ccccc3OC)c21 | -13.4% (inactive) | – | –
O=C(Nc1cc(-c2ccccc2)nn1-c1ccccc1F)c1ccc([N+](=O)[O-])cc1 | 8.97% (inactive) | – | –
Cc1cc(F)ccc1NC(=O)CCC1CCCN(C(=O)c2ccc(Cl)s2)C1 (stereo not given) | -2.75% (inactive) | – | –
COc1ccc(-c2nc(S(=O)(=O)c3ccccc3)c(N3CCCCC3)o2)cc1 | – | – | 11.2 µM (active)
COc1ccc(CCNC(=O)C(=O)NCC(c2ccco2)S(=O)(=O)c2cccs2)cc1OC (stereo not given) | -13.2% (inactive) | – | –
COC(=O)c1ccccc1NC(=O)c1ccc(COc2ccccc2Cl)o1 | -24.7% (inactive) | – | –
Cc1ccc(NC(=O)CCCn2c(=O)c3cccn3c3ccccc32)cc1Cl | -22% (inactive) | – | –
CCOc1ccc(NC(=O)Cn2nc3n(c2=O)CCN(Cc2ccccc2C)C3=O)cc1 | -3.88% (inactive) | – | –
CC(C)Oc1cccc(-c2cnc(N3CCC(C(N)=O)CC3)s2)c1 | 0.0009% (inactive) | – | –
O=S(=O)(c1ccc2c(c1)OCCCO2)N1CCN(S(=O)(=O)c2c(F)cccc2F)CC1 | -1.31% (inactive) | – | –
CCCCNc1nc(C)nc2c1nc(-c1ccccc1)n2CCCCN(CC)CC | – | inactive | –
CN(Cc1ccccc1)C(=O)c1cn(C)c2ccc(S(=O)(=O)N(C)C3CCCCC3)cc2c1=O | -8.33% (inactive) | – | –
CCC(C)C(=O)O[C@H]1[C@@H](OC(=O)c2ccoc2)C[C@](C)(O)[C@]23OC(C)(C)[C@H](C[C@H](OC(=O)c4ccoc4)[C@]12COC(C)=O)[C@H]3OC(C)=O (stereo not given in full) | -3.85% [at 10 µM] (inactive) | – | –
Cc1noc(C)c1S(=O)(=O)N1CC(C(=O)NC2CCCCC2)C2(CCOCC2)C1 (stereo not given) | -2.85% (inactive) | – | –

SMILES | activity change, negative = inhibition | outcome | Potency
CC(C)c1nccn1CCCNc1nc(-c2ccncc2)nc2c1cnn2C | -1.75% (inactive) | – | –
CC(C)(O)c1ccc2c(c1)C(=O)CC1[C@](C)(CO)CCC[C@]21C (stereo not given in full) | 154% (inactive) | – | –
O=C(Nc1nc(-c2ccccc2)cs1)c1ccncc1NS(=O)(=O)c1ccc(Cl)cc1 | 2.25% (inactive) | – | –
COc1ccc(OC)c(NC(=O)C2CCCN(S(=O)(=O)c3ccc4c(c3)CCCC(=O)N4)C2)c1 (stereo not given) | -6.34% (inactive) | – | –
O=C(NCC(c1ccc2c(c1)OCO2)N1CCN(c2ccccc2)CC1)C(=O)Nc1ccccc1F (stereo not given) | – | inactive | –
CC1CCC2(C)C(CC(O)C(O)C23CO3)C1(C)CCC1=CC(O)OC1=O (stereo not given) | -4.36% (inactive) | – | –
Cc1nc(CNC(=O)[C@H]2CCC[C@@H](O)C2)nc2c1CCCC2 | – | inactive | –
CC(NC(=O)c1cc(Sc2ccc(F)cc2F)nc2ccccc12)c1ccccc1 (stereo not given) | -18.2% (inactive) | – | –
Cc1ccc(-c2ccccc2CN2CCN([S+](=O)([O-])c3cccc(C(F)(F)F)c3)CC2)cc1Cl | – | inactive | –
CCOc1ccc(NC(=O)Cn2c(C)ccc(C#N)c2=O)cc1 | 1.17% (inactive) | – | –
CCOc1ccc(CCNC(=O)c2c(C)oc3ncn(C)c(=O)c23)cc1 | -10.1% (inactive) | – | –
COc1cc(C(C)=O)ccc1O[C@@H]1O[C@H](CO[C@@H]2OC[C@@H](O)[C@H](O)[C@H]2O)[C@@H](O)[C@H](O)[C@H]1O | – | inactive | –
CCC(CC)[C@H](NC(C)=O)[C@@H]1[C@H](O)[C@@H](C(=O)O)C[C@H]1N=C(N)N | -4.24% [at 0.199 µM] (inactive) | – | –
Fc1ccc(CSc2nc(NCc3ccccc3)c3ccccc3n2)cc1 | 3.47% (inactive) | – | –
N#Cc1ccc(NCCNCC(=O)N2CCCC2C#N)nc1 (stereo not given) | -15.9% (inactive) | – | –
COc1ncccc1-c1cc(-c2cn[nH]c2)c2cncn2c1 | – | inactive [at 39.2 µM] | –
FC(F)(F)c1cccc(N2CCN(C(=S)Nc3ccncc3)CC2)c1 | 0.924% (inactive) | – | –
O=c1cc(-c2cccnc2)oc2c(-c3cccc(CO)c3)nccc12 | – | inactive | –
CCOC(=O)C1CCCN(CC(=O)Nc2cc(C)c3c(=O)oc4ccccc4c3n2)C1 (stereo not given) | -8% (inactive) | – | –
COc1ccc2oc(=O)c(-c3cn4c(n3)sc3cc(OC)ccc34)cc2c1 | -19.8% (inactive) | – | –
COc1cc(OC)cc(C(=O)NCCc2csc3nc(-c4ccccc4F)nn23)c1 | -4.65% (inactive) | – | –
O=C(c1nc(-c2ccsc2)c2cnccn12)N1CCCC1 | -15.1% [at 39.2 µM] (inactive) | – | –
